± gives the uncertainty stated by the source.
system: U87; experiment: cell viability relative to vehicle control; higher = less growth inhibition (less active); conditions: 10 µM; 72 h
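Further: viable cell number estimated from Alamar Blue fluorescence read at 560/90, part of a single-dose primary screen of an FDA-approved drug library.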

| Compound | cell viability [%] |
| --- | --- |
| CCN1CC(CCN2CCOCC2)C(c2ccccc2)(c2ccccc2)C1=O (configuration not stated) | 104 ± 1.3 |
| CC(=O)Nc1ccc(CC(=O)O)cc1 | 100 ± 1.1 |
| O=C(O)CCNC(=O)c1ccc(/N=N/c2ccc(O)c(C(=O)O)c2)cc1 | 99.6 ± 1.4 |
| CC(=O)NCCCCCCNC(C)=O | 103.9 ± 0.65 |
| N[C@@H](C(=O)N[C@@H]1C(=O)N2C(C(=O)O)=C(CSc3cn[nH]n3)CS[C@H]12)c1ccc(O)cc1 | 105 ± 2.1 |
| O=C1CC[C@@H](C(=O)N2CSC[C@H]2C(=O)O)N1 | 99.4 ± 1.6 |
| CN1C2CCCC1CC(NC(=O)c1nn(C)c3ccccc13)C2 (configuration not stated) | 108 ± 0.83 |
| CCN(CC)CC(=O)Nc1c(C)cccc1C | 94.8 ± 2.8 |
| CN[C@H]1CC[C@@H](c2ccc(Cl)c(Cl)c2)c2ccccc21 [Sertraline] | 34.2 ± 3.8 |
| O=C(O)COCCN1CCN([C@H](c2ccccc2)c2ccc(Cl)cc2)CC1 | 101.2 ± 0.57 |
| CC(=O)SCC(Cc1ccccc1)C(=O)NCC(=O)OCc1ccccc1 (configuration not stated) | 103 ± 2 |
| Fc1ccc([C@@H]2CCNC[C@H]2COc2ccc3c(c2)OCO3)cc1 [Paroxetine] | 101 ± 1.2 |
| Oc1ccc(/C=C/c2cc(O)cc(O)c2)cc1 [resveratrol] | 100.5 ± 0.97 |
| Nc1ccn([C@@H]2O[C@H](CO)[C@@H](O)[C@@H]2O)c(=O)n1 [2(1H)-Pyrimidinone, 4-amino-1-D-arabinofuranosyl- [CAS]] | 47.5 ± 2.9 |
| CC(C)c1ccc2oc3nc(N)c(C(=O)O)cc3c(=O)c2c1 | 107 ± 1.8 |
| CN1CCN2c3ncccc3Cc3ccccc3C2C1 (configuration not stated) | 108 ± 2.1 |
| CCOC(=O)C1(CCCCCCOc2ccc(Cl)cc2)CO1 (configuration not stated) | 106 ± 1.7 |
